{"source": "paper PMC4336329", "about": "(PLoS ONE, 2015)", "note": "Out of some 310,000 compounds screened, about 14,000 (4.5%) showed an effect of 50% or more. The effect is printed as a negative number. Many of the other results were omitted from the sample, so strong results are more common in it than they were.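 Also: peak tail current of the secondary pulse compared with the same well before compound.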", "data": [{"molecular_target": "human ether-à-go-go-related gene (hERG) potassium channel (human, UniProt Q12809)", "sequence (Q12809 whole entry, looked up)": "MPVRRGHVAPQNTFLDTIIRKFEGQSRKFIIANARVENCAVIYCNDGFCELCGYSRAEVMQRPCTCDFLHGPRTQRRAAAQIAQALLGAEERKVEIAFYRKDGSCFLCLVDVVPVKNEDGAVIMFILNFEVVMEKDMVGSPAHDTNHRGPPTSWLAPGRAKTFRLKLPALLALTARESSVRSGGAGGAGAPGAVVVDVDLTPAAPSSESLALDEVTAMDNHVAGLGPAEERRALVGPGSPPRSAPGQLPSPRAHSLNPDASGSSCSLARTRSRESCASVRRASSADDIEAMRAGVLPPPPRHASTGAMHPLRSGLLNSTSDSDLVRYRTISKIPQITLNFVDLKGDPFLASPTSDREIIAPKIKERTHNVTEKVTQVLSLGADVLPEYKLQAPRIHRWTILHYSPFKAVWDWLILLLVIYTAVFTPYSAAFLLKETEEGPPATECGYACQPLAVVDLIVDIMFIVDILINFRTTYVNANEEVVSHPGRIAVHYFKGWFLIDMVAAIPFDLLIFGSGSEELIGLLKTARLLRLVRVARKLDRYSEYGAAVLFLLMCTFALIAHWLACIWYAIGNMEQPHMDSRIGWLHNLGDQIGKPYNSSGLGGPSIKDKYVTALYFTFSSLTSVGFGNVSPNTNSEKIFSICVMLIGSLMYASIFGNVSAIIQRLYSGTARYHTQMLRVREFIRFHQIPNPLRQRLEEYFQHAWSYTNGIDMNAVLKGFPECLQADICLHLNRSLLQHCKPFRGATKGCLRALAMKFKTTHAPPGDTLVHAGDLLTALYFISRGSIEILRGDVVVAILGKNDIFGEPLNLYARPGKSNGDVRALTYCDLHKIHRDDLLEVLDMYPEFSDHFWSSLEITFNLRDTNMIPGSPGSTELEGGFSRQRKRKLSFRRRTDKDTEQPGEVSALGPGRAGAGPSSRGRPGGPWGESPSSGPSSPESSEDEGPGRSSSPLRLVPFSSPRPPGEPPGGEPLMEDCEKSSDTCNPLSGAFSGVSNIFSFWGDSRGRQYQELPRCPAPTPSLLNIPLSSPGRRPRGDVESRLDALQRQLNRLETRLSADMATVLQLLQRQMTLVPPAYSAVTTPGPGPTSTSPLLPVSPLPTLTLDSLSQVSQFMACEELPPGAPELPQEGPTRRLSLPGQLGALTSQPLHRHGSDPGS", "assay": "primary screen, population patch clamp on CHO cells stably expressing hERG; higher = less effect of the substance", "units": {"hERG current change (%, negative = inhibition) at 10uM": "%"}, "values": [{"smiles": "CC(C(=O)NCc1cccs1)n1cccc1", "note": "(centres unmarked)", "hERG current change (%, negative = inhibition) at 10uM": 7.58}, {"smiles": "C=CCc1ccc(OCCCNC2CCCC2)c(OC)c1", "hERG current change (%, negative = inhibition) at 10uM": -48.1}, {"smiles": "COc1ccc(N2CCN(CCCNC(=O)C(=O)c3c[nH]c4ccccc34)CC2)cc1", "hERG current change (%, negative = inhibition) at 10uM": -69.7}, {"smiles": "CC1=C(C)C(=O)N(C(C)CCc2ccccc2)C1=O", "note": "(centres unmarked)", "hERG current change (%, negative = inhibition) at 10uM": 4.9}, {"smiles": "COc1ccccc1N1CCN(CC(O)COc2c(OC)cccc2OC)CC1.Cl", "note": "(centres unmarked)", "hERG current change (%, negative = inhibition) at 10uM": -48.4}, {"smiles": "COc1ccc(N2CCN(C(=O)CCc3ccccc3)CC2)cc1", "hERG current change (%, negative = inhibition) at 10uM": -9.27}, {"smiles": "O=[N+]([O-])c1cccc2c(Cl)ccnc12", "hERG current change (%, negative = inhibition) at 10uM": -0.808}, {"smiles": "CCSc1nnc(NC(=O)c2cccs2)s1", "hERG current change (%, negative = inhibition) at 10uM": -8.23}, {"smiles": "Cc1ccc(S(=O)(=O)NC23CC4CC(CC(C4)C2)C3)cc1", "hERG current change (%, negative = inhibition) at 10uM": 3.97}, {"smiles": "O=C(NCCCN1CCN(CCCNC(=O)c2cccc(Cl)c2)CC1)c1cccc(Cl)c1", "hERG current change (%, negative = inhibition) at 10uM": -74.4}, {"smiles": "COc1ccc(CNC(=O)CCSCc2ccc(C)cc2)cc1", "hERG current change (%, negative = inhibition) at 10uM": -16.2}, {"smiles": "Cc1c(NC(=O)C(C)Sc2ccccc2)c(=O)n(-c2ccccc2)n1C", "note": "(centres unmarked)", "hERG current change (%, negative = inhibition) at 10uM": -1.92}, {"smiles": "COc1ccc(C2C(C(=O)OCC(=O)Nc3ccc(C)cc3)CCC(=O)N2c2ccc(OC)cc2)cc1", "note": "(centres unmarked)", "hERG current change (%, negative = inhibition) at 10uM": -62.4}, {"smiles": "Cc1ccc(C(c2sc3nc(C)nn3c2O)N2CCN(c3ccc(F)cc3)CC2)cc1", "note": "(centres unmarked)", "hERG current change (%, negative = inhibition) at 10uM": -65.2}, {"smiles": "Cc1cccnc1NC(=O)c1cccc(S(=O)(=O)N2CCN(c3ccc(F)cc3)CC2)c1", "hERG current change (%, negative = inhibition) at 10uM": -35.1}, {"smiles": "COc1ccccc1CNS(=O)(=O)c1csc(C(N)=O)c1", "hERG current change (%, negative = inhibition) at 10uM": 20.1}, {"smiles": "OC1CCN(C(=S)NCCc2ccccc2)CC1", "hERG current change (%, negative = inhibition) at 10uM": -0.627}, {"smiles": "Cc1ccc(OCC(=O)N2CCC(C)CC2)c([N+](=O)[O-])n1", "hERG current change (%, negative = inhibition) at 10uM": -7.74}, {"smiles": "Cc1c(NC(=O)c2cccc(F)c2)c(=O)n(-c2ccccc2)n1C", "hERG current change (%, negative = inhibition) at 10uM": 20.5}, {"smiles": "COc1ccc2c(c1)C(=O)[C@H](O)[C@@H](c1ccc(OC)c(Br)c1)O2", "hERG current change (%, negative = inhibition) at 10uM": 12.9}, {"smiles": "CCOc1ccc(NC(=O)NCC2CCN(Cc3ccc(F)cc3)CC2)cc1", "hERG current change (%, negative = inhibition) at 10uM": -76.4}, {"smiles": "Cc1ccc2nc(SCC(=O)NC3CCCCC3)nc(=O)n2c1", "hERG current change (%, negative = inhibition) at 10uM": -14.5}, {"smiles": "Cc1ccccc1OCC(=O)OCn1nnc2ccccc2c1=O", "hERG current change (%, negative = inhibition) at 10uM": 19.6}, {"smiles": "CCN(CC)CCN1C(=O)c2ccccc2NC1c1ccccc1F", "note": "(centres unmarked)", "hERG current change (%, negative = inhibition) at 10uM": -46.3}, {"smiles": "O=C(c1cc(F)ccc1F)N1CCC(N2CCC(C(=O)N3CCCC3)CC2)CC1", "hERG current change (%, negative = inhibition) at 10uM": 6.92}, {"smiles": "CC(=O)c1c(C(C)=O)c(C)n(NC(=O)c2ccncc2)c1C", "hERG current change (%, negative = inhibition) at 10uM": 8.37}, {"smiles": "CCc1ccc(NC(=O)Cc2ccc(-n3cccc3)cc2)cc1", "hERG current change (%, negative = inhibition) at 10uM": 0.973}, {"smiles": "COc1ccc(CN(C)C(C)C(=O)Nc2cccc3ccccc23)cc1", "note": "(centres unmarked)", "hERG current change (%, negative = inhibition) at 10uM": -14.1}, {"smiles": "Cc1cc(C(=O)N/N=C/C=C/c2ccc(Br)cc2)n[nH]1", "hERG current change (%, negative = inhibition) at 10uM": 9.77}, {"smiles": "Cc1ccc(S(=O)(=O)N(CC(=O)NCC2CCCO2)Cc2cccc(C)c2)cc1", "note": "(centres unmarked)", "hERG current change (%, negative = inhibition) at 10uM": -60.5}, {"smiles": "Oc1ccc(Cl)cc1Nc1nc(NCC2CCCO2)c2ccccc2n1", "note": "(centres unmarked)", "hERG current change (%, negative = inhibition) at 10uM": 23}, {"smiles": "COc1cc2sc3ccc(C#Cc4ccccn4)cc3c(=O)c2cc1OC", "hERG current change (%, negative = inhibition) at 10uM": 14.9}, {"smiles": "COC(=O)CSc1nsc(SCC(=O)OC)c1C#N", "hERG current change (%, negative = inhibition) at 10uM": 5.34}, {"smiles": "Cc1ccc(S(=O)(=O)NC(=NCC(=O)O)c2ccccc2)cc1", "hERG current change (%, negative = inhibition) at 10uM": 2.94}, {"smiles": "Cc1cccc(NC(=O)CSc2nc3ccccc3o2)c1", "hERG current change (%, negative = inhibition) at 10uM": 3.5}, {"smiles": "C=C1CCN([C@@H](CC(C)C)C(=O)N2CCOCC2)S(=O)(=O)c2ccccc21", "hERG current change (%, negative = inhibition) at 10uM": 13.3}, {"smiles": "CC1CCCCN1Cc1c(O)ccc2c(=O)c(-c3nc4ccccc4s3)c(N)oc12", "note": "(centres unmarked)", "hERG current change (%, negative = inhibition) at 10uM": -60.6}, {"smiles": "CCN(CC)CCn1c(=S)[nH]c2ccc(Cl)cc2c1=O", "hERG current change (%, negative = inhibition) at 10uM": -60.8}, {"smiles": "CN(C)CCn1c(=S)[nH]c2ccc(Cl)cc2c1=O", "hERG current change (%, negative = inhibition) at 10uM": -21.7}, {"smiles": "O=C(c1ccco1)N1CCC(c2nc3ccccc3[nH]2)CC1", "hERG current change (%, negative = inhibition) at 10uM": -5.9}, {"smiles": "CC(C)=C1C2CCC1C1C(=O)N(NC(=O)c3ccco3)C(=O)C21", "note": "(centres unmarked)", "hERG current change (%, negative = inhibition) at 10uM": -4.72}, {"smiles": "Cc1ccc(N2C(=O)C(Cc3ccc(O)cc3)NC2=S)cc1C", "note": "(centres unmarked)", "hERG current change (%, negative = inhibition) at 10uM": -7.04}, {"smiles": "CN(C)CCCN(C(=O)c1ccc(S(=O)(=O)N2CCCc3ccccc32)cc1)c1nc2ccc(F)cc2s1.Cl", "hERG current change (%, negative = inhibition) at 10uM": -17.1}, {"smiles": "O=C1N(Cc2cccc(Cl)c2)C[C@@H]2C[C@@H](c3ccc4nonc4c3)N3CCC[C@@]123", "hERG current change (%, negative = inhibition) at 10uM": -55.1}, {"smiles": "CCC(C(=O)Nc1cccc(C(F)(F)F)c1)c1ccccc1", "note": "(centres unmarked)", "hERG current change (%, negative = inhibition) at 10uM": 3.89}, {"smiles": "CN1CCN(S(=O)(=O)c2ccc(N(C)CC(=O)Nc3ccc(F)cc3)nc2)CC1", "hERG current change (%, negative = inhibition) at 10uM": -4.31}, {"smiles": "Cc1ccc(-n2nc3c(=O)n(C(C)C(=O)NCc4ccco4)nc(C)c3c2C)cc1", "note": "(centres unmarked)", "hERG current change (%, negative = inhibition) at 10uM": -41.3}, {"smiles": "C=CCOc1ccc2oc(=O)cc(C)c2c1", "hERG current change (%, negative = inhibition) at 10uM": -1.62}, {"smiles": "CCc1nnc(NC(=O)C2CCCN2C(=O)Nc2ccc(Cl)cc2)s1", "note": "(centres unmarked)", "hERG current change (%, negative = inhibition) at 10uM": 1.86}, {"smiles": "CN(C)CCCN(Cc1ccccc1)C(=S)Nc1ccc(OC(F)F)cc1", "hERG current change (%, negative = inhibition) at 10uM": -70.3}]}]}
